Results filed as inconclusive are left out. Calls of active or inactive are those of the source. Rule for the calls, unless noted: active = hit-call score of the fitted dose curve at least 0.9, where 1 is the maximum; inconclusive = response in the unintended direction; inactive = score below 0.9.

The source of these data is PubChem BioAssay (EPA / NIEHS).

Assay [1] can be described thus: ATG_PBREM_CIS: Attagene CIS-FACTORIAL HepG2 Assay for human Phenobarbital-responsive Enhancer Module (PBREM) (AID 2282955; active = hit-call score of the fitted dose curve at least 0.9, where 1 is the maximum; inactive = score below 0.9). The settings on record: HepG2 PBREM cis-reporter, Attagene multiplexed transcription; actives raise or lower the signal. The method in brief: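 Reporter mRNA read by RT-PCR, 6-FAM primer extension, HpaI digestion and capillary electrophoresis. Transfected HepG2 cells, 24 h compound exposure. Gain or loss of signal fitted bidirectionally relative to DMSO baseline.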

A short description of assay [2]: ATG_RORE_CIS: Attagene CIS-FACTORIAL HepG2 Assay for human RAR-related Orphan Receptor Element (RORE) (AID 2282959; active = hit-call score of the fitted dose curve at least 0.9, where 1 is the maximum; inactive = score below 0.9). The following applies: HepG2 Attagene cis-factorial RORE reporter, mRNA; actives raise or lower the signal. The procedure, abridged: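 Readout: fluorescent reporter mRNA by RT-PCR plus capillary electrophoresis, 24 h after dosing transfected HepG2 cells. Endogenous transcription factor activity on a cis promoter element is measured. Gain or loss of signal fitted against DMSO.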

Assay [3] deals with Transcription factor Sp1 (Homo sapiens) (UniProt P08047). The assay is described as follows: ATG_Sp1_CIS: Attagene CIS-FACTORIAL HepG2 Assay for human Specificity Protein 1 (Sp1) (AID 2282961; active = hit-call score of the fitted dose curve at least 0.9, where 1 is the maximum; inactive = score below 0.9). The following applies: HepG2 Sp1 cis-reporter transcription, actives raise or lower the signal. The method in brief: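 Read-out: fluorescence of 6-FAM-labeled, HpaI-digested RT-PCR products separated by capillary electrophoresis. HepG2 cells carried transfected cis-element reporter units and were exposed to chemicals for 24 h; gain or loss of signal fitted relative to DMSO.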

Assay [4] addresses Hepatocyte nuclear factor 4-alpha (Homo sapiens) (UniProt P41235). The assay is described as follows: ATG_HNF4a_TRANS: Attagene TRANS-FACTORIAL HepG2 Assay for human Hepatocyte Nuclear Factor 4 alpha (HNF4a) (AID 2282982). The following applies: HepG2 HNF4a transactivation reporter, mRNA readout. The procedure, abridged: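 Endpoint reflects transcriptional activation of a GAL4-UAS reporter by an HNF4a-GAL4 chimera in transfected HepG2 cells, 24 h post-dosing. Fluorescence from RT-PCR products separated by capillary electrophoresis; DMSO baseline.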

Assay [5] is described as follows: ATG_M_32_TRANS: Attagene TRANS-FACTORIAL HepG2 Assay for M32 Transcription Factor (Internal Marker) (AID 2282984).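 Note: transcript level of a background control reporter unit measured by RT-PCR and capillary electrophoresis.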 The following applies: HepG2 Attagene TRANS M32 internal marker reporter. The method in brief: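 Internal-marker readout from a multiplexed transcription reporter panel. HepG2 cells were transfected with GAL4-UAS reporter units, treated 24 hours, and reporter transcript levels determined by fluorescence after RT-PCR and capillary separation.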

Assay [6] is described as follows: ATG_NFI_CIS: Attagene CIS-FACTORIAL HepG2 Assay for human Nuclear Factor I (NFI) (AID 2282989; active = hit-call score of the fitted dose curve at least 0.9, where 1 is the maximum; inactive = score below 0.9). The settings on record: HepG2 cis-regulatory reporter, NFI response element transcription; actives raise or lower the signal. The method in brief: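 Multiplexed cis-reporter system in human HepG2 cells reports native TF activity as reporter mRNA induction 24 h post-dose. Fragments labelled with 6-FAM, HpaI-digested and resolved by capillary electrophoresis; activity fitted both directions versus DMSO.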

The target in assay [7] is Peroxisome proliferator-activated receptor gamma (Homo sapiens) (UniProt P37231). The assay is described as follows: ATG_PPARg_TRANS: Attagene TRANS-FACTORIAL HepG2 Assay for human Peroxisome Proliferator-activated Receptor-gamma (PPARg) (AID 2283007). The method in brief: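 Read-out: reporter mRNA induction, detected by fluorescence after RT-PCR and capillary electrophoresis. Transiently transfected human HepG2 liver cells carrying a chimeric NR-Gal4 construct were dosed for 24 h; activity was fitted upward relative to DMSO.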

Assay [8] addresses human Retinoid X Receptor beta (RXRb), RXRB (gene 6257) (UniProt P28702). As to the kind of experiment: ATG_RXRb_TRANS: Attagene TRANS-FACTORIAL HepG2 Assay for human Retinoid X Receptor beta (RXRb) (AID 2283013). The method in brief:
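Readout is reporter transcript induction after 24 h dosing. It is measured by RT-PCR of total RNA followed by fluorescent capillary electrophoresis. HepG2 liver cells carry transfected multiple reporter units driven by an exogenous RXRb-Gal4 fusion; activity is relative to DMSO.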

A short description of assay [9]: ACEA_ER_AUC_viability: ACEA Biosciences xCELLigence Real-Time Cell Analysis on Estrogen Receptor Agonism for Viability (AID 2283782).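 Note: hit means loss of impedance signal meaning reduced cell growth or viability.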 The procedure, abridged:
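Read-out: real-time electrical impedance (RT-CES) area under curve, loss of signal taken as reduced viability, normalized to DMSO baseline. T-47D cells, charcoal-stripped serum medium, compounds up to 100 uM final, continuous exposure, 80 h.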

The target of assay [10] is Signal transducer and activator of transcription 3 (Homo sapiens) (UniProt P40763). The assay is described as follows: ATG_STAT3_CIS: Attagene CIS-FACTORIAL HepG2 Assay for human Signal Transducer and Activator of Transcription 3 (STAT3) (AID 2282963; active = hit-call score of the fitted dose curve at least 0.9, where 1 is the maximum; inactive = score below 0.9). The settings on record: HepG2, Attagene cis-factorial STAT3 reporter transcription; actives raise or lower the signal. The procedure, abridged: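 Fluorescence intensity of 6-FAM-labelled reporter fragments, separated by capillary electrophoresis after RT-PCR, gave the signal. Cells were HepG2 transfected with cis-element reporter units and treated 24 h; fitting was bidirectional relative to DMSO.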

Assay [11] deals with Transcriptional activator Myb (Homo sapiens) (UniProt P10242). The assay is described as follows: ATG_Myb_CIS: Attagene CIS-FACTORIAL HepG2 Assay for human Myeloblastosis (Myb) Proto-Oncogene Transcription Factor (AID 2282986; active = hit-call score of the fitted dose curve at least 0.9, where 1 is the maximum; inactive = score below 0.9). The following applies: HepG2 Attagene CIS-FACTORIAL Myb reporter transcription; actives raise or lower the signal. The method in brief: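 HepG2, transient MRTU transfection (cis-element promoters, endogenous TF activity), 24 h compound exposure. Readout: reporter mRNA via RT-PCR, 6-FAM labeling, HpaI digest, capillary electrophoresis. Gain/loss fit vs DMSO.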

Assay [12] is described as follows: TOX21_p53_BLA_p2_viability: Viability Assessment in the Tox21 HCT-116 p53 Agonism Beta-lactamase Assay, Phase 2 (AID 2283591).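 Note: compound exposure lasted 16 h at 37 °C; actives lower the ATP signal meaning cytotoxicity.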 The method in brief:
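HCT116 p53-bla cells, 4000/well, dosed after 5 h plating (217-fold dilution of DMSO stocks) and incubated 16 h at 37C. Viability taken as cellular ATP by CellTiter-Glo luminescence after 30 min RT; signal loss marks cytotoxicity.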

The target in assay [13] is Cellular tumor antigen p53 (Homo sapiens) (UniProt P04637). The assay is described as follows: TOX21_p53_BLA_p2_ratio: Tox21 HCT-116 p53 Agonism Beta-lactamase Assay, Ratio, Phase 2 (AID 2283592). The procedure, abridged:
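Plated HCT116 p53-bla cells (4000/well) received compound after 5 h, then 16 h at 37C/5% CO2. CCF4-AM added, 2 h RT. Ratio of 460 to 530 nm emission taken as the p53 reporter signal.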

Assay [14] has the same target. The assay is described as follows: TOX21_p53_BLA_p3_ratio: Tox21 HCT-116 p53 Agonism Beta-lactamase Assay, Ratio, Phase 3 (AID 2283596). The procedure, abridged: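 Cells were seeded at 4000/well, rested 5 h at 37C, then dosed with DMSO compound solutions (217-fold dilution) for 16 h. CCF4-AM substrate was loaded for 2 h at room temperature, and the 460/530 nm emission ratio was fitted for gain of signal versus DMSO.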

For assay [15] the target is unchanged. As to the kind of experiment: TOX21_p53_BLA_p5_ratio: Tox21 HCT-116 p53 Agonism Beta-lactamase Assay, Ratio, Phase 5 (AID 2283599). The procedure, abridged:
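HCT-116 p53-bla cells (4000/well) plated 5 h, dosed with compound (217-fold DMSO dilution) for 16 h at 37 C; CCF4-AM substrate 2 h at room temperature. Activity is the 460/530 nm emission ratio (405 nm excitation), fitted in gain-of-signal direction versus DMSO.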

Assay [16] in a line: TOX21_p53_BLA_p5_viability: Viability Assessment in the Tox21 HCT-116 p53 Agonism Beta-lactamase Assay, Phase 5 (AID 2283600). The procedure, abridged: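 Workflow: seed 4000 cells per well, wait 5 h, add compounds (DMSO, 217-fold dilution), incubate 16 h, load CCF4-AM 2 h, add CellTiter-Glo, read luminescence after 30 min.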
In assay [17] the target is Cellular tumor antigen p53 (Homo sapiens) (UniProt P04637). The assay is described as follows: TOX21_p53_BLA_p4_ratio: Tox21 HCT-116 p53 Agonism Beta-lactamase Assay, Ratio, Phase 4 (AID 2283601). The procedure, abridged:
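HCT-116 p53 beta-lactamase reporter cells (4000/well) preincubated 5 h, then compound (217-fold dilution of DMSO stock) for 16 h at 37C. CCF4-AM substrate added 2 h at room temperature; 460/530 nm emission ratio fitted upward versus DMSO.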

Assay [18] is described as follows: ATG_M_06_TRANS: Attagene TRANS-FACTORIAL HepG2 Assay for M06 Transcription Factor (Internal Marker) (AID 2282983). The settings on record: HepG2 Attagene TRANS M06 internal marker reporter. The procedure, abridged: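 Background control endpoint: reporter mRNA from transiently transfected HepG2 after 24 h dosing, detected by RT-PCR with capillary electrophoresis fluorescence. Analysed for gain versus DMSO.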

The nature of assay [19]: ATG_GRE_CIS: Attagene CIS-FACTORIAL HepG2 Assay for human Glucocorticoid Response Elements (GRE) (AID 2282947; active = hit-call score of the fitted dose curve at least 0.9, where 1 is the maximum; inactive = score below 0.9). The settings on record: HepG2 GRE cis-reporter, Attagene multiplex mRNA; actives raise or lower the signal. The procedure, abridged:
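Fluorescence intensity of reporter-specific cDNA fragments, separated by capillary electrophoresis, provides the signal. Constructs carry cis-regulating promoters in transiently transfected HepG2 liver cells; 24 h incubation; fitting is bidirectional against DMSO.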

The nature of assay [20]: TOX21_p53_BLA_p4_viability: Viability Assessment in the Tox21 HCT-116 p53 Agonism Beta-lactamase Assay, Phase 4 (AID 2283597).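 Note: hits lower the luminescence signal meaning cytotoxicity.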 The method in brief:
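Readout: ATP luminescence (CellTiter-Glo), measured 30 min after reagent addition at RT. The reagent followed a 2 h CCF4-AM incubation, and the cells had been exposed to compound for 16 h at 37C.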

Chain of human Retinoid X Receptor beta (RXRb), RXRB (gene 6257) (P28702 whole entry, looked up, the tested form may be a part): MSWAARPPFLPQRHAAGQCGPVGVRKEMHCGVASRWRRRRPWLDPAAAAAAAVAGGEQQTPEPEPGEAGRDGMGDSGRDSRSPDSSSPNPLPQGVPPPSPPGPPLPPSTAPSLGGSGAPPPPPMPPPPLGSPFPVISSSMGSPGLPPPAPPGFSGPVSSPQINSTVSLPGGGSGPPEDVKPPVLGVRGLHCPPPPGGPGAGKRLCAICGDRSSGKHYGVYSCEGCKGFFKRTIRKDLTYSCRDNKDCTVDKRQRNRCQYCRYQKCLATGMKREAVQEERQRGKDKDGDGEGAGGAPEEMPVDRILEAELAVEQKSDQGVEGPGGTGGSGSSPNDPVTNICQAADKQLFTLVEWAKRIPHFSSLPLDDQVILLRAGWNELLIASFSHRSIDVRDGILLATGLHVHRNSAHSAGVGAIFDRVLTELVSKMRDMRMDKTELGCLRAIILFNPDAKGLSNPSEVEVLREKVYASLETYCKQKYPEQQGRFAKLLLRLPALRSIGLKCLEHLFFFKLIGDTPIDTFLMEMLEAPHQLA
Chain of Hepatocyte nuclear factor 4-alpha (Homo sapiens) (P41235 whole entry, looked up, the tested form may be a part): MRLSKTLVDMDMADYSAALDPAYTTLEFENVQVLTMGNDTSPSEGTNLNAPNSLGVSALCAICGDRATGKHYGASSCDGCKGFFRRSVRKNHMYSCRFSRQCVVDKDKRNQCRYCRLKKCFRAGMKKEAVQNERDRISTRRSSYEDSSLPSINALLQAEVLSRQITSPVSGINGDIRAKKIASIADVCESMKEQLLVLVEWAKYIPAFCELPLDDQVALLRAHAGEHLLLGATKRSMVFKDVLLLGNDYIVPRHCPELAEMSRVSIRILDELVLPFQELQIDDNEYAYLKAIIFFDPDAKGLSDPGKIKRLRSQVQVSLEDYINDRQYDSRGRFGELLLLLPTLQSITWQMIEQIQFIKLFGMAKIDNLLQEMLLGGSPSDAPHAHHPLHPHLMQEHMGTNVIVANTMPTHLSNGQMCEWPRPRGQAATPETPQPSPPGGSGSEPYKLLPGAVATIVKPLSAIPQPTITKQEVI
Chain of Peroxisome proliferator-activated receptor gamma (Homo sapiens) (P37231 whole entry, looked up, the tested form may be a part): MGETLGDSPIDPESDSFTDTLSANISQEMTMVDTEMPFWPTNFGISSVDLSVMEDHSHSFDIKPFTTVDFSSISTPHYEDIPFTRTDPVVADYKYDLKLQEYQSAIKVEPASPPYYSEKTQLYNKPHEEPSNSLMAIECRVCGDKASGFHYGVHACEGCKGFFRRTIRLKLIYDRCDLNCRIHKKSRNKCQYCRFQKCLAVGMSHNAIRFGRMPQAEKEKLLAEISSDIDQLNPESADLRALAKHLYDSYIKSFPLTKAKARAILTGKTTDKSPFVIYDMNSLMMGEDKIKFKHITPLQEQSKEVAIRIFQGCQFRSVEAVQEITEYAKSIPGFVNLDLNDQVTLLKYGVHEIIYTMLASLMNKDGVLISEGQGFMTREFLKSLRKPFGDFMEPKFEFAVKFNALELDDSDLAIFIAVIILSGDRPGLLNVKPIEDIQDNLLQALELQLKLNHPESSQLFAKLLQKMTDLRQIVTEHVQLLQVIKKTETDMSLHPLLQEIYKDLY
Chain of Transcriptional activator Myb (Homo sapiens) (P10242 whole entry, looked up): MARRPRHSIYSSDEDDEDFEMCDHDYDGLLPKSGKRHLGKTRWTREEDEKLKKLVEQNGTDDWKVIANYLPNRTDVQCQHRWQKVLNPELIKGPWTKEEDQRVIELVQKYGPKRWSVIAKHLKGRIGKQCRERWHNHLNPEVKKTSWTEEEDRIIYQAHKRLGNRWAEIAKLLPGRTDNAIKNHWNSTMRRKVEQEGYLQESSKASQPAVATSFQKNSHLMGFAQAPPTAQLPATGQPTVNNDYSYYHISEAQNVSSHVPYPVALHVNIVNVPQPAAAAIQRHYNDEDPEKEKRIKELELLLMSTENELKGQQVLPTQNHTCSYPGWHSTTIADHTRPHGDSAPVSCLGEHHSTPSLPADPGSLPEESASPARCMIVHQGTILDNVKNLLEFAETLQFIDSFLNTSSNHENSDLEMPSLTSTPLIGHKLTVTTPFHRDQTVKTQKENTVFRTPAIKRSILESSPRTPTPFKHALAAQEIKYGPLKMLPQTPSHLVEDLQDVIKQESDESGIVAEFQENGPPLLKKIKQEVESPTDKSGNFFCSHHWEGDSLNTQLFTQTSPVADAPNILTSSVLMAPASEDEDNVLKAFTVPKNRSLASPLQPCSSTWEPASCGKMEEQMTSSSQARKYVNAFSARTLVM
Chain of Transcription factor Sp1 (Homo sapiens) (P08047 whole entry, looked up): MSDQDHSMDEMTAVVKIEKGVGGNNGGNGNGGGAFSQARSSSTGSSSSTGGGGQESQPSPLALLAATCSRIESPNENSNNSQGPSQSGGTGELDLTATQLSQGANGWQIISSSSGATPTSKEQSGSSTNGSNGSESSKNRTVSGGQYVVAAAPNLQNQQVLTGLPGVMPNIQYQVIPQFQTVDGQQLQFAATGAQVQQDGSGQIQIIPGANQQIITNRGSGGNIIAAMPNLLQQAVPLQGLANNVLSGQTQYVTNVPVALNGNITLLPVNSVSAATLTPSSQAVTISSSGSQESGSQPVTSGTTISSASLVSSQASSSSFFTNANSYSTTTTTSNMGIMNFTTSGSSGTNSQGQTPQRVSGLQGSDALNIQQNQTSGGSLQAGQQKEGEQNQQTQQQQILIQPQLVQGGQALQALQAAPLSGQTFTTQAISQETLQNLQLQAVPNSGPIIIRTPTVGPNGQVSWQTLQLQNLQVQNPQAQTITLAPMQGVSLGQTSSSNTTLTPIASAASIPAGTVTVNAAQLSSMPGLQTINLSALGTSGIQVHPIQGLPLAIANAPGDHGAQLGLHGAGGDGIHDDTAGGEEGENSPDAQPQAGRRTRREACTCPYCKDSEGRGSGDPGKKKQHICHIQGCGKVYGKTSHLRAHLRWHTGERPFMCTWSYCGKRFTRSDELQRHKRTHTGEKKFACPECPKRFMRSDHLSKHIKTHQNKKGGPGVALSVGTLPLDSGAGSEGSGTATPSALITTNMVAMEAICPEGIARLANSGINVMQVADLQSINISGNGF
Chain of Signal transducer and activator of transcription 3 (Homo sapiens) (P40763 whole entry, looked up, the tested form may be a part): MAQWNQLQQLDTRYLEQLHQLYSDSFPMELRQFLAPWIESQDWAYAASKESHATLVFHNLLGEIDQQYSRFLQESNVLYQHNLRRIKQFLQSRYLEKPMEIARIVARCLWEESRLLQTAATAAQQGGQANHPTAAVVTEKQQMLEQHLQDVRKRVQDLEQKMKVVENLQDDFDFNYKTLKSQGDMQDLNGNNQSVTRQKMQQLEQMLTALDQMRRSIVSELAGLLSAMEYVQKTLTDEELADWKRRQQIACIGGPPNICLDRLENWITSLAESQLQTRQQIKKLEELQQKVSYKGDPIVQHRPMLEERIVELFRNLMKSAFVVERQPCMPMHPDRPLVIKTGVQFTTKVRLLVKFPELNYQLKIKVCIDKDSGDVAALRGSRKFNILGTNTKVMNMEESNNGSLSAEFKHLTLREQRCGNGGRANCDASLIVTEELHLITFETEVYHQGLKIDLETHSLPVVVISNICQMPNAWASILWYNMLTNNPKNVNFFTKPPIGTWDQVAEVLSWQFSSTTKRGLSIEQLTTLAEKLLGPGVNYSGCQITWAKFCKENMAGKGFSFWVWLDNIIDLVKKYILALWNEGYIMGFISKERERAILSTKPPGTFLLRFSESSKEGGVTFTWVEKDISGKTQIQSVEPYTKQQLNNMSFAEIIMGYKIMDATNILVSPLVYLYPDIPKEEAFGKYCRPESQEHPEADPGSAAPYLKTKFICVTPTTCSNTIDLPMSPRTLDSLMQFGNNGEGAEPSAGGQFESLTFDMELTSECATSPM
Chain of Cellular tumor antigen p53 (Homo sapiens) (P04637 whole entry, looked up): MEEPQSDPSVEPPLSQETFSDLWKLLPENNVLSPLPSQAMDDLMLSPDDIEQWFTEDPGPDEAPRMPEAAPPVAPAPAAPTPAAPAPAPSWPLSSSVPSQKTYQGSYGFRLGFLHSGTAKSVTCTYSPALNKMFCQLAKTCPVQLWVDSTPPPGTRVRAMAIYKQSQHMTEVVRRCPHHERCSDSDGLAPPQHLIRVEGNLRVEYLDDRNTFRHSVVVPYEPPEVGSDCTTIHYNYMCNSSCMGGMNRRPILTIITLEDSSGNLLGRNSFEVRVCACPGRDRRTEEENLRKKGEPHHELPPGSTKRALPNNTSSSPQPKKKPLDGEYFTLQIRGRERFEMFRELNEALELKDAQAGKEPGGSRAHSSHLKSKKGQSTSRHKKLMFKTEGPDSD

With `[CH3][Sn]([CH3])([Cl])[Cl]`, the result in assay [1], in assay [2], in [3], in [4], in assay [5] and in assay [6] was inactive. For the same molecule, the call in [7] and in [8] was inactive. In addition, the AC50 in assay [9] is 21.3 µM (active).

As for `Cc1ncc(C[n+]2csc(CCO)c2C)c(N)n1`, the result in assay [1], in assay [2], in [10], in assay [4], in assay [11] and in [7] was inactive. Also, the molecule was classed as inactive in [12], in assay [13], in assay [14], in assay [15], in [16] and in [17]. Moreover, the molecule was classed as inactive in [9].

Consider `CC(=O)c1cc2c(cc1C)C(C)(C)C(C)CC2(C)C` (stereo unspecified), for which the result in assay [1], in assay [10], in assay [4], in assay [18], in assay [5] and in assay [7] was inactive. Moreover, the result in assay [12], in assay [13], in [14], in assay [15] and in assay [16] was inactive. Besides, the AC50 is 166 µM (active) in [2]; 55.9 µM (active) in assay [11]; 25.4 µM (active) in [6]; 5.85 µM (active) in assay [8]; 79.9 µM (active) in assay [9].

For the molecule `C=COCCCl`, the call in assay [19], in assay [1], in [3], in assay [18], in assay [5] and in [6] was inactive. For the same molecule, the outcome in assay [8] and in assay [9] was inactive.

Take `CN(C)N`: the result in [19], in assay [2], in assay [3], in assay [10], in [4] and in assay [18] was inactive. Moreover, the molecule was called inactive in [5], in assay [11], in assay [6], in assay [20], in [15] and in [17]. Besides, the outcome in [9] was inactive.

On to `C[C@]12CC[C@H](O)C[C@H]1CC[C@@H]1[C@@H]2C[C@@H](O)[C@]2(C)[C@@H](C3=CC(=O)OC3)CC[C@]12O`, for which the AC50 in assay [19] is 6.51 µM (active); in assay [3] it was 1.28 µM (active); in assay [11], 5.88 µM (active); in assay [6] it was 2.61 µM (active); in assay [7], 1.87 µM (active); in assay [9], 1.75 µM (active). For the same molecule, the outcome in [1], in assay [2], in assay [10], in assay [4], in assay [18] and in [5] was inactive. In addition, the molecule was called inactive in assay [8].

In the case of `CCCCNP(N)(N)=S`, the molecule was called inactive in assay [19], in [3], in assay [10], in assay [5], in [11] and in [12]. The outcome in assay [13], in assay [14], in assay [20], in assay [15], in assay [16] and in assay [17] was inactive. The call in [9] was inactive.

For the molecule `Nc1ccccc1`, the call in [19], in assay [2], in assay [3], in [10], in assay [18] and in assay [5] was inactive. Moreover, the call in [11], in [6], in assay [13], in [14], in [15] and in assay [17] was inactive. For the same molecule, in assay [9], the outcome was inactive.

Regarding `CCNCC`, the call in [19], in [3], in assay [18], in assay [11], in assay [6] and in assay [7] was inactive.

With `CC1(C)C(=O)NC(=O)NC1=O`, the call in [19], in [1], in [2], in assay [3], in [10] and in [4] was inactive. In addition, the molecule was called inactive in assay [5], in [11], in [6], in [7], in assay [8] and in assay [12]. Further, the result in assay [13], in [14], in assay [20], in [15] and in [16] was inactive.

Usually AC50 stands for the midpoint of the concentration-response curve, whichever way the signal moves.
